The test system of assay [1] is PRMT1 (protein arginine N-methyltransferase 1). Description: PRMT1 binders on small-molecule microarrays, primary screen, biochemical, small-molecule microarray, 635 nm fluorescence (AID 1088).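 Note: binding of Prmt1 protein to compounds spotted on small-molecule microarray slides.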 The settings on record: small-molecule microarray binding, higher = more signal.
A short description of assay [2]: yeast growth modulation, basal conditions, primary screen, YJM789 clinical isolate, OD600, 24 h (AID 1089).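 Note: growth of clinical yeast isolate S. cerevisiae YJM 789 seeded 1000 cells per well; test concentration not given here.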 The note with it: S. cerevisiae YJM789 growth, higher = more signal, called active from +8 up or from −8 down.
A short description of assay [3]: fission yeast growth modulation, primary screen, strain 972, OD600, 24 h, no modulator (AID 1090).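 Note: basal condition with compound alone and no growth modifier present; test concentration not given here.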 The note with it: S. pombe 972 growth, higher = more signal, called active from +8 up or from −8 down.
Assay [4] is described as follows: S. cerevisiae growth modulation with rapamycin, primary screen, strain BY4716, OD600, 96 h (AID 1091). Note: test concentration not given here. The settings on record: higher = more signal, called active from +8 up or from −8 down.
Assay [5] addresses Torsin-1A-interacting protein 2 (Homo sapiens) (UniProt Q8NFQ8). Description: LULL1 binders on small-molecule microarray, primary screen, cell lysate, human LULL1 lysate, 635/667 nm fluorescence (AID 1092).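 Note: probe is lysate of COS7 cells overexpressing human LULL1; score merges per-feature 667 nm fluorescence with signal-to-noise.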 The note with it: hLULL1 lysate binding, 635 nm fluorescence, higher = more signal.
Assay [6] can be described thus: E. coli growth modulation, two-sided OD650, primary screen, E. coli filamentation project, strain DRC41, 24 h (AID 1093).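 Note: MC1000 strain lacking acrAB efflux and sulA so SOS filamentation is blocked; test concentration not given here.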 The note with it: OD650, 24 h, higher = more signal, called active from +8 up or from −8 down.
Assay [7] is described as follows: small-molecule microarray binders of probe aLefty2, primary screen, biochemical, biotinylated probe, 635/667 nm fluorescence (AID 1094).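 Note: score merges spot fluorescence near 667 nm with spot signal-to-noise ratio.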 The note with it: higher = more signal.
Assay [8] concerns Noggin (protein binding on small-molecule microarray). Description: Noggin binders on small-molecule microarray, primary screen, biochemical, 635/667 nm fluorescence (AID 1095).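 Note: score merges 667 nm feature fluorescence with signal to noise over triplicate slides.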 The note with it: 635 nm fluorescence, higher = more signal.
The target of assay [9] is Neurogenic locus notch homolog protein 3 (Homo sapiens) (UniProt Q9UM47). Description: NOTCH3 binders on small-molecule microarray, primary screen, biochemical, 635/667 nm fluorescence (AID 1096). The note with it: NOTCH3 binding, 635 nm fluorescence, higher = more signal.
Chain of Neurogenic locus notch homolog protein 3 (Homo sapiens) (Q9UM47 whole entry, looked up): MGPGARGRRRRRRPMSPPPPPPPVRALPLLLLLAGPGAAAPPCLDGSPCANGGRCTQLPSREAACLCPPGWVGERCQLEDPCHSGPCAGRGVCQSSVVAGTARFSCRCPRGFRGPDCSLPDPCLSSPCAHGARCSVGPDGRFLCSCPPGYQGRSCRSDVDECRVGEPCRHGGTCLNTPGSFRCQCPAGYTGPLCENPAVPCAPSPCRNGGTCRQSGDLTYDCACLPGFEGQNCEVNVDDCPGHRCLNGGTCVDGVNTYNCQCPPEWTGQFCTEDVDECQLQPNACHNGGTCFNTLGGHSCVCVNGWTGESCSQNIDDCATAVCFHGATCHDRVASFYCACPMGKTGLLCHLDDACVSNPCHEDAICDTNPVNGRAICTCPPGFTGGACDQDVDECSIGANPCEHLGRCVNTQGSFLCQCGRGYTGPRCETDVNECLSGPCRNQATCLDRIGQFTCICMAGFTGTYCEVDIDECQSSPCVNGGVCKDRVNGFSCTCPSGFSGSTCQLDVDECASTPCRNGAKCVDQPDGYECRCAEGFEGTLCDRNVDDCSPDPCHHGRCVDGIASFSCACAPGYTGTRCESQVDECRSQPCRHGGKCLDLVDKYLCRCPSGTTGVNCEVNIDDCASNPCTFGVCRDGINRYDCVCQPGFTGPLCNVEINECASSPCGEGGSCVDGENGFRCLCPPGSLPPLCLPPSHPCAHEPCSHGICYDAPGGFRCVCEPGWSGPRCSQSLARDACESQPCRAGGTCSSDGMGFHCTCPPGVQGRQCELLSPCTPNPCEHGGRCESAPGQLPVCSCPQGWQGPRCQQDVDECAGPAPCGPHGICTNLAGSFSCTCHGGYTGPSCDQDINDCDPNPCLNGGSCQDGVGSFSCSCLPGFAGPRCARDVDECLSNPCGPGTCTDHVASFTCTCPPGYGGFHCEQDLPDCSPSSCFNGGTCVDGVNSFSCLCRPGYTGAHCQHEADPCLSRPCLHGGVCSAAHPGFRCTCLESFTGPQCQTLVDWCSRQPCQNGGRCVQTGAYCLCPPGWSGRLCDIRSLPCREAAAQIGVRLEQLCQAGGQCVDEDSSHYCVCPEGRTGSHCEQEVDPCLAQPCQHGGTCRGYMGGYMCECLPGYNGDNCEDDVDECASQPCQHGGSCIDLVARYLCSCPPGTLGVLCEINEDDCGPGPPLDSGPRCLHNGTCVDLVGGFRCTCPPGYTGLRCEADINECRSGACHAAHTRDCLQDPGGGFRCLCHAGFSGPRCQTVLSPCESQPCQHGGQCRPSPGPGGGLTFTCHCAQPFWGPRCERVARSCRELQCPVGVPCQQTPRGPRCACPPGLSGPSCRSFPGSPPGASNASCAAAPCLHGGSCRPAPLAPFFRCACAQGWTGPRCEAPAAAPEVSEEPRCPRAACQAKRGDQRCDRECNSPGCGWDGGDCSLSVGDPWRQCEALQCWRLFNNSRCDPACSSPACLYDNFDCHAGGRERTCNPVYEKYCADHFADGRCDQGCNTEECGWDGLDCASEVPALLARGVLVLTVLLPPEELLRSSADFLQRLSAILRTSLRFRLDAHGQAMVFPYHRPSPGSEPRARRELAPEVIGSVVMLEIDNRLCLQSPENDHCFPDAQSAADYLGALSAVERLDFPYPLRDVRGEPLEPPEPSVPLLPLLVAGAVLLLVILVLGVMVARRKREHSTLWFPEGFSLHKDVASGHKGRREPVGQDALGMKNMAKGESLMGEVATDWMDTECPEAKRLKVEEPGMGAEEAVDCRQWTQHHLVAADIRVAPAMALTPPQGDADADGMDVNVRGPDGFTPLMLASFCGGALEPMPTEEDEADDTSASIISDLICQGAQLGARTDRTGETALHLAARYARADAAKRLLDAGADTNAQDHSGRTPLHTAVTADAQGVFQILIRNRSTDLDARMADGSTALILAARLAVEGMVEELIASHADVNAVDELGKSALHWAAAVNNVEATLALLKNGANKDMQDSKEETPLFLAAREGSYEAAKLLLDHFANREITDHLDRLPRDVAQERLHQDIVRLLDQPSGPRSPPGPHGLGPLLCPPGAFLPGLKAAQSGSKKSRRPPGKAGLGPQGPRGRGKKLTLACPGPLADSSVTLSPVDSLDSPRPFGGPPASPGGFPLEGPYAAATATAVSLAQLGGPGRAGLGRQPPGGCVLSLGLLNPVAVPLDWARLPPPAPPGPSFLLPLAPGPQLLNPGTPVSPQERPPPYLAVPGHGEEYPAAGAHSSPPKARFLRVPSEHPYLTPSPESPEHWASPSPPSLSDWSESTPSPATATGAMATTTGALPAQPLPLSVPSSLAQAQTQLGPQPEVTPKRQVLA
Assay [10] can be described thus: small-molecule microarray binders of probe aEGFR, primary screen, biochemical, biotinylated probe, 635/667 nm fluorescence (AID 1097).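 Note: probe is a biotinylated anti-EGFR antibody binding compounds printed on slides; score combines fluorescence near 667 nm and signal to noise of each spot.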 The note with it: higher = more signal.
Assay [11] deals with Plasmodium falciparum Sir2 (PF13_0152, Sir2A). Description: pfSir2 binders on small-molecule microarrays, primary screen, biochemical, small-molecule microarray, 635 nm fluorescence (AID 1098).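 Note: score merges spot fluorescence intensity with its signal-to-noise ratio.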 The note with it: small-molecule microarray binding, fluorescence 635 nm; higher = more signal.
A short description of assay [12]: small-molecule microarray binders of probe aDKK1, primary screen, biochemical, biotinylated probe, 635/667 nm fluorescence (AID 1099).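 Note: score merges 667nm spot fluorescence with signal to noise across triplicate slides; reference of the scale not given here.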 The note with it: higher = more signal.
The nature of assay [13]: small-molecule microarray binders of probe aCHRDL2, primary screen, biochemical, biotinylated probe, 635/667 nm fluorescence (AID 1100). The settings on record: higher = more signal.
A short description of assay [14]: splicing luciferase reporter signal modulators, primary screen, spliceosome inhibition project, cell-based, HEK293, splice +/- reporter (AID 1101).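 Note: HEK293 cells carrying a splicing-competent luciferase reporter gene; test concentration not given here.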 The settings on record: luminescence, 24 h, higher = more signal, called active from +8 up or from −8 down. On the technique in general: A reporter such as luciferase makes a cellular process visible.
Assay [15] has as its target Fibroblast growth factor 10 (Homo sapiens) (UniProt O15520). As to the kind of experiment: FGF10 binders on small-molecule microarrays, primary screen, biochemical, small-molecule microarray, 635 nm fluorescence (AID 1102). The settings on record: FGF10 binding, fluorescence 635 nm, higher = more signal.
The subject of assay [16] is glycogen synthase kinase-3 (GSK3A per assay name; protocol says GSK3B). As to the kind of experiment: GSK3 binders on small-molecule microarrays, primary screen, biochemical, small-molecule microarray, 635 nm fluorescence, GSK3A (AID 1103). Note: the record names both GSK3A and GSK3B. The settings on record: small-molecule microarray binding, fluorescence 635 nm; higher = more signal.
The target of assay [17] is Epidermal growth factor receptor (Homo sapiens) (UniProt P00533). Description: EGFR binders on small-molecule microarrays, primary screen, biochemical, small-molecule microarray, 635 nm fluorescence (AID 1104).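 Note: score merges 667 nm emission intensity with spot signal to noise over triplicate slides.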 The settings on record: EGFR binding, higher = more signal.
Chain of Epidermal growth factor receptor (Homo sapiens) (P00533 whole entry, looked up): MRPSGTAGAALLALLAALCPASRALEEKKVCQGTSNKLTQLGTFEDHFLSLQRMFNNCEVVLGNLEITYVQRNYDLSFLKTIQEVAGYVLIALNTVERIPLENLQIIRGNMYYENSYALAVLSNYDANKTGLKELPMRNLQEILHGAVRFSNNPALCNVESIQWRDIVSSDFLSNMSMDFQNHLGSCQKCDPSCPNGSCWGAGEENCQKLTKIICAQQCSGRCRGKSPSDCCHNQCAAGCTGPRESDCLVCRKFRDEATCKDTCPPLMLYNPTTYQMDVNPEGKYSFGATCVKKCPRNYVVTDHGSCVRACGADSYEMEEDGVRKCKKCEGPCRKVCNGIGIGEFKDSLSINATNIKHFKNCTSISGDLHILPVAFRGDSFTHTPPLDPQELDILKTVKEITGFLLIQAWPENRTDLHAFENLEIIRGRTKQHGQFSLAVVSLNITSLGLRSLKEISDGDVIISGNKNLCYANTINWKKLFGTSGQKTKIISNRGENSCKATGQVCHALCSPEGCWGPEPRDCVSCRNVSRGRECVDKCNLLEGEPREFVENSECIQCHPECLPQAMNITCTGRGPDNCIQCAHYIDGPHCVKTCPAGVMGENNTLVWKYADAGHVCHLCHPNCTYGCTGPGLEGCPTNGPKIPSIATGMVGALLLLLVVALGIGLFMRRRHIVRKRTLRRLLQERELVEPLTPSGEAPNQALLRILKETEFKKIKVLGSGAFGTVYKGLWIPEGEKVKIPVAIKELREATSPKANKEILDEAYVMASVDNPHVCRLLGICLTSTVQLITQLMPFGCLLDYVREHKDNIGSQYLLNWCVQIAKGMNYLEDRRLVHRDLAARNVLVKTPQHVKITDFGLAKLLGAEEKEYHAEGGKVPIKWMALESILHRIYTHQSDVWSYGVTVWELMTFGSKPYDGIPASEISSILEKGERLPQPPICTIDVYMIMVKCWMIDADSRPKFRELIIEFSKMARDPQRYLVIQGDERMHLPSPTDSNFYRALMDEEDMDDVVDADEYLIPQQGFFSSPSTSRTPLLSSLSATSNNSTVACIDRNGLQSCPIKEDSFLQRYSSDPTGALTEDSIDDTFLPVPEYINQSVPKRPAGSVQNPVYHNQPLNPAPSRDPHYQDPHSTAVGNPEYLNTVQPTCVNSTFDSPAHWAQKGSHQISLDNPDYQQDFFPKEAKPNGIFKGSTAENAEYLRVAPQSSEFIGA
Assay [18] concerns the target Follistatin-related protein 3 (Homo sapiens) (UniProt O95633). Description: FSTL3 binders on small-molecule microarrays, primary screen, biochemical, small-molecule microarray, 635 nm fluorescence (AID 1105).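 Note: score merges emission near 667 nm and signal to noise per printed spot across three slides.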 The note with it: FSTL3 binding, higher = more signal.
For assay [19], the target named is Dickkopf-related protein 1 (Homo sapiens) (UniProt O94907). Description: DKK1 binders on small-molecule microarrays, primary screen, biochemical, small-molecule microarray, 635 nm fluorescence scan (AID 1106).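 Note: score merges emission near 667 nm with signal to noise over three replicate slides.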 The settings on record: DKK1 binding, higher = more signal.
Chain of Dickkopf-related protein 1 (Homo sapiens) (O94907 whole entry, looked up): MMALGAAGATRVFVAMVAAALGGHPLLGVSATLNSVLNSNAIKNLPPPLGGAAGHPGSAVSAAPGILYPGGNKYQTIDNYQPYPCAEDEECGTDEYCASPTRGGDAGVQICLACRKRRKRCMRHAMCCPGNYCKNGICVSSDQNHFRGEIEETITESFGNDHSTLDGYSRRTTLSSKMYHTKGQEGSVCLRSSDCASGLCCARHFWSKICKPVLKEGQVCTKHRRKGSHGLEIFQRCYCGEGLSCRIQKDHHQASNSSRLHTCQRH
The test system of assay [20] is Inhibin beta A chain (activin A). Description: INHBA (activin A) binders on microarrays, primary screen, biochemical, small-molecule microarray, 635 nm fluorescence scan (AID 1107).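 Note: mouse activin A protein probed at 4.33 µg/mL on printed slides; score merges bound-protein fluorescence near 667 nm with spot signal-to-noise.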 The settings on record: small-molecule microarray binding, higher = more signal.

Calls of active or inactive are those of the source.

Chain of Follistatin-related protein 3 (Homo sapiens) (O95633 whole entry, looked up): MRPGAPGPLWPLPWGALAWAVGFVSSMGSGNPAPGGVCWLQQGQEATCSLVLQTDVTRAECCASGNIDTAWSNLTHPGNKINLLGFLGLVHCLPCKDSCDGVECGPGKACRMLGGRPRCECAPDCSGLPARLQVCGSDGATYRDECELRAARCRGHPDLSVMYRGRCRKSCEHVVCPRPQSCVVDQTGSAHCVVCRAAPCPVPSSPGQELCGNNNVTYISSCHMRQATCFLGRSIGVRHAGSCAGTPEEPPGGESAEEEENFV
Chain of Fibroblast growth factor 10 (Homo sapiens) (O15520 whole entry, looked up): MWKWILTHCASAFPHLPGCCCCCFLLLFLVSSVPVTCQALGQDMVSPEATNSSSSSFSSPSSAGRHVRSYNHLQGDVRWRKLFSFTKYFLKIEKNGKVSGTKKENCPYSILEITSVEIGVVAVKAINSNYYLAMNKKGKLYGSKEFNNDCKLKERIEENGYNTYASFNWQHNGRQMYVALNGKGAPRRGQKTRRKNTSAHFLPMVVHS
Chain of Torsin-1A-interacting protein 2 (Homo sapiens) (Q8NFQ8 whole entry, looked up): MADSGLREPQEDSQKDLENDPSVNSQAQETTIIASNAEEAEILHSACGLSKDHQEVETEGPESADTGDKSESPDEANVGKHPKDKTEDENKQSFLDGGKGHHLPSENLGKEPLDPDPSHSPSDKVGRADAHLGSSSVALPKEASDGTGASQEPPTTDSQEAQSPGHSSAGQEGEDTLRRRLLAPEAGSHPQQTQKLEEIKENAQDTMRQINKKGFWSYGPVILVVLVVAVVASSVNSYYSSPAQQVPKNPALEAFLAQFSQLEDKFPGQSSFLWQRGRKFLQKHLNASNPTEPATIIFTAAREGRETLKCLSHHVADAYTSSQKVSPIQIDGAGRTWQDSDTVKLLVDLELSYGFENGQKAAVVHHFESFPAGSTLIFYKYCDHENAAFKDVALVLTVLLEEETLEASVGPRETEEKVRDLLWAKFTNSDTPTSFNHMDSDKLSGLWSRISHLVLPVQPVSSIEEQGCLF

`O=C(NCc1ccccc1)c1ccc(Br)cc1[N+](=O)[O-]`: the composite z-score in assay [1] was 0.54; in assay [5], 0.715; in [7], 0.109; in assay [8] it was 0.0399; in [9], 0.338; in assay [10], -0.0353. The composite z-score in [11] was 0.333; in assay [12], -0.261; in [13], -0.47; in [15] it was 0.39; in assay [16] it was 0.215; in [17] it was 0.425. In addition, the composite z-score in assay [18] is 0.494; in assay [19], 0.346; in [20] it was 0.31. For the same molecule, the z-score was -1.19 (inactive) in assay [2]; -1.08 (inactive) in assay [3]; -0.778 (inactive) in assay [4]; 0.768 (inactive) in assay [6]; 0.628 (inactive) in assay [14].

On to `O=C1C2C=CC(C(O)C#Cc3ccccc3)N(Nc3ccccc3)C2C(=O)N1c1ccccc1` (stereo not given), for which the composite z-score is 0.398 in assay [1]; 2.95 in assay [5]; 0.217 in [7]; -0.418 in [8]; 0.314 in assay [9]; -0.108 in [10]. The composite z-score is 1.66 in assay [11]; -0.0212 in [12]; 0.498 in [13]; -0.102 in assay [15]; -0.208 in [16]; -0.512 in assay [17]. Besides, the composite z-score is -0.445 in assay [18], -0.572 in assay [19] and 0.687 in assay [20]. Besides, the z-score was 0.132 (inactive) in [2]; -0.0141 (inactive) in [3]; 0.104 (inactive) in [4]; -0.389 (inactive) in assay [6]; 0.287 (inactive) in assay [14].

In the case of `C=C(COC)/C(=C/C[C@H](OC(C)=O)c1ccc(OCCO)cc1)c1cnc2ccccc2c1`, the composite z-score in assay [1] was 1.46; in [5], 1.05; in [7], 0.0707; in [8] it was 0.935; in [9] it was 1.1; in [10], -0.0039. In addition, the composite z-score is -0.407 in assay [11]; 0.231 in assay [12]; -0.146 in assay [13]; 0.741 in assay [15]; 0.844 in [16]; 0.716 in assay [17]. Moreover, the composite z-score in [18] came out at 1.46; in [19], 0.766; in assay [20], 1.8. Also, the z-score in [2] was 1.53 (inactive); in assay [3], -1.49 (inactive); in assay [4], 1.09 (inactive); in assay [6] it was 1.12 (inactive); in assay [14], -1.48 (inactive).

On to `COC(=O)[C@@]1(Cc2ccccc2N=[N+]=[N-])N=C(c2ccc(OCCCO)cc2)O[C@H]1c1ccccc1CN=[N+]=[N-]`, for which the composite z-score in assay [1] was 1.41; in assay [5], 2.6; in [7] it was 0.0641; in [8] it was 0.836; in assay [9], 0.041; in [10], -0.114. The composite z-score is 1.16 in [11]; 0.733 in assay [12]; 0.771 in assay [13]; 0.468 in [15]; 0.393 in assay [16]; -0.34 in assay [17]. The composite z-score in assay [18] is -0.0014; in [19], -0.304; in [20] it was 1.13. Moreover, the z-score is 0.653 (inactive) in assay [2]; -1.3 (inactive) in assay [3]; 28.5 (active) in [4]; 0.255 (inactive) in assay [6]; 1.07 (inactive) in assay [14].

With `CCOC(=O)C1=CC[C@@H](c2ccccc2)N(S(=O)(=O)c2ccc(C)cc2)[C@H]1C`, the composite z-score in [1] stood at 1.53; in [5] it was 3.41; in assay [7], 0.0018; in assay [8] it was 0.672; in assay [9], 1.09; in assay [10], 0.114. Further, the composite z-score in assay [11] turned out to be 1.09; in assay [12], 0.821; in [13] it was 0.567; in assay [15], 1.4; in assay [16], 0.312; in [17], 1.02. Moreover, the values for the composite z-score in assay [18], in assay [19] and in assay [20] were 1.38, 0.635 and 0.258, respectively. Further, the z-score in assay [2] is 0.889 (inactive); in assay [3], -0.212 (inactive); in assay [4], 2.81 (inactive); in assay [6] it was -0.607 (inactive); in assay [14], -0.993 (inactive).

These data come from PubChem BioAssay.
